Laboratory results from PubChem BioAssay AID624172 (National Center for Advancing Translational Sciences (NCATS), 2012).
Out of some 380,000 compounds screened, about 25 (0.007%) were called active. The call rests on the fitted dose curve; in most records, active means well fitted activation curve with a large enough effect; inconclusive means small, poorly fitted or top-dose-only effect; inactive means no such curve, though single readings can be large or run the other way. Not all results are given here.

target: Glucagon-like peptide 1 receptor (Homo sapiens) (UniProt P43220); experiment: qHTS of GLP-1 Receptor Agonists; conditions: HEK293 GLP-1R CRE-luciferase, luminescence, 4-6 h, cells express a hypersensitive GLP-1R form; series mostly up to 45.6 µM; activation: at the top concentration; further: % of control where 0% means no effect
Sequence (P43220 whole entry, looked up): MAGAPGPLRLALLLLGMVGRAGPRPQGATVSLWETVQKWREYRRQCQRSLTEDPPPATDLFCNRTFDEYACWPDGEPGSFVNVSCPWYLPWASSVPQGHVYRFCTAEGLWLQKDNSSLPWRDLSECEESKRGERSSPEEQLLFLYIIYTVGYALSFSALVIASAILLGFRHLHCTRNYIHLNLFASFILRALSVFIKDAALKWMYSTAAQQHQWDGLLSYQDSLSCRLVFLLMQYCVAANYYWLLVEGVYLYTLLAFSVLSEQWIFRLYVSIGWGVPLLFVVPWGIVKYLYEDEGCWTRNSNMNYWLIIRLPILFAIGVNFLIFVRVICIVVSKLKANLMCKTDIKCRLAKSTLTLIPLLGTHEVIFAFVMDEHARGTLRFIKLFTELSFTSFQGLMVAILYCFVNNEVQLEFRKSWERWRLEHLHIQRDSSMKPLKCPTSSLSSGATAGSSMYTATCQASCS
Description: The overall goal of this project was to develop a novel assay for discovering small molecule ligands for class B1 G protein-coupled receptors (GPCRs). Very few agonists (or inverse agonists) with generally weak activity for this entire group of physiologically important receptors are known to date. To establish proof-of-principle that this critical bottleneck can be overcome with a suitable screening approach, our studies focused on the class B1 receptor for glucagon-like peptide-1 (GLP-1R), a potential therapeutic target for diabetes and neurodegenerative disease.
The assay was developed in a "mix and measure" format using a cell-based functional readout. Toward this goal, stably transfected HEK293 cell clones were established that co-express (i) a cAMP-responsive luciferase reporter gene, and (ii) GLP-1Rs that upon ligand interaction either stimulate (agonists) or inhibit (inverse agonists) luciferase activity. In different cell lines to be used for screening, expressed GLP-1Rs are specifically optimized for high sensitivity detection of either weak agonists (hypersensitive receptor) or inverse agonists (constitutively active receptor mutant). In addition, control cell lines were developed that express either the cAMP-responsive reporter gene without recombinant GLP-1Rs (enabling initial exclusion of GLP-1R independent effects of candidate probes), or the reporter gene together with wild type GLP-1Rs (for confirmation of probe activity at this receptor), or the reporter gene in combination with the constitutively active orphan receptor GPR119 (enabling initial exclusion of GLP-1R independent inhibitory effects of candidate inverse agonists).
To that end, this assay was optimized for 1536-well format and screened against the MLSMR.
NIH Molecular Libraries Probe Production Network [MLPCN]
NIH Chemical Genomics Center [NCGC]
PI Name: Martin Beinborn, Tufts Medical Center
In a white solid 1536-well plate, 6 uL of cells are dispensed in DMEM without phenol red, 10% Nu serum, and 1% pen-strep medium. The plates are then incubated for 12 hours at 37 deg C at 5% CO2 before 23 nL of compounds are added. After a 4-6 hr incubation at37 deg C and 5% CO2, 3 uL of detection reagent are added and after a 12 min incubation at RT, a luminescent read is obtained on the ViewLux.

activation, inactive:
COC(=O)[C@@H]1CC2=CC(=O)CC[C@]2(C)[C@@]23O[C@@H]2C[C@@]2(C)[C@@H](CC[C@@]24CCC(=O)O4)[C@H]13 6.89%
OCC(CO)NC1C[C@](O)(CO)[C@@H](O)[C@H](O)[C@H]1O (some centres not stated) -3.76%
Cc1ccccc1NC(=O)Cn1c(=O)n(Cc2ccco2)c(=O)c2ccc(C(=O)NC3CCCC3)cc21 2%
CC(=O)O[C@]1(C(C)=O)CC[C@@H]2[C@@H]3C=C(C)C4=CC(=O)CC[C@@]4(C)[C@H]3CC[C@]21C -3.27% [at 19.8 µM]
C[C@]12CC[C@@H]3c4ccc(O)cc4C[C@@H](CCCCCCCCCS(=O)CCCC(F)(F)C(F)(F)F)C3[C@@H]1CC[C@@H]2O (some centres not stated) 14.3%
Cc1nn(-c2ccc(F)cc2)c(-n2cccc2)c1C(=O)N1CCN(c2ccccc2)CC1 4.43%
O=C(CCCCn1c(=O)c2ccccc2n(CC(=O)Nc2cccc(C(F)(F)F)c2)c1=O)NCc1ccc2c(c1)OCO2 1.22%
COc1cccc(NC(=O)CSc2cc(=O)n(C)c3ccc(Cl)cc23)c1 5.73%
CCc1ccccc1NS(=O)(=O)c1ccc2nc(-c3ccccc3)[nH]c2c1 -6.53%
Cc1ccc(C)c(N2CCN(C(=O)CCc3c(C)nc4c(c3C)c(=O)n(C)c(=O)n4C)CC2)c1 -1.73%
O=C(Nc1cccc(C(F)(F)F)c1)c1cc(Br)cc(Br)c1O -2.09%
CCOC(=O)c1ccc(N2C(=O)c3n[nH]c(C)c3C2c2ccc(O)c(OC)c2)cc1 (configuration not stated) 9.13%
CCc1ccc(NC(=O)CN2CCSc3ccc(S(=O)(=O)N4CCCC4)cc32)cc1 7.06%
C=C1C(=CC=C2CCC[C@]3(C)[C@@H]([C@H](C)C=C[C@H](C)C(C)C)CC[C@@H]23)C[C@@H](O)C[C@@H]1O -4.1%
CCOc1ccc(NC(=O)Cn2cc(C(=O)c3ccc(C)cc3)c(=O)c3cc4c(cc32)OCCO4)cc1 0.588%
CCOC(=O)c1oc2ccc(S(=O)(=O)n3nc(-c4ccccc4OC)cc3N)cc2c1C 0.713%
COc1ccc(S(=O)(=O)n2nc(C)c(S(=O)(=O)N3CCCCCC3)c2C)cc1 -1.8%
CCN(C(=O)c1sc2cc(OC)ccc2c1Cl)c1ccccc1 8.92%
CN(C)c1ccc(NC(=O)CSc2nc(-c3ccco3)cc(C(F)(F)F)n2)cc1 0.431%
CCCCC(=O)OCC(=O)[C@H]1[C@H](C)C[C@@H]2[C@@H]3C[C@@H](F)C4=CC(=O)C=C[C@]4(C)[C@@]3(F)[C@@H](O)C[C@@]21C -0.472%
COc1ccc(NC(=O)Cn2c(=O)cc(C)c3c(C)nn(-c4cccc(Cl)c4C)c32)cc1OC 0.446%
CCCCCCCCCc1ccc(OCCOCCOCCOCCOCCOCCOCCOCCOCCO)cc1 5.73%
COc1cc(CNCCSc2nnnn2C)ccc1OCc1c(F)cccc1Cl 2.51%
Cc1cccc(N2CCN(C(=O)c3cc4c(=O)oc5ccccc5c4s3)CC2C)c1 (configuration not stated) -0.212%
CC(C)(O/N=C(\C(=O)N[C@@H]1C(=O)N2C(C(=O)[O-])=C(C[n+]3ccccc3)CS[C@@H]12)c1csc(N)n1)C(=O)O -3.84% [at 19.8 µM]
COc1ccccc1NC(=O)C1=C(C)Nc2ncnn2C1c1sccc1C (configuration not stated) 9.66%
CCC(CCC(C)C1CCC2C3CC=C4CC(O)CC[C@@]4(C)C3CC[C@@]12C)C(C)C (some centres not stated) 11.2%
Cc1sc2ncn(CC(=O)N3CCN(c4ccc(F)cc4)CC3)c(=O)c2c1S(=O)(=O)N1CCN(c2ncccn2)CC1 -4.64%
Cc1cccc(NC(=O)Cn2c(C(F)(F)F)nc3ccccc32)c1C -0.396%
COc1cc(OC)cc(C(=O)Nc2ccc3nc(Nc4cccc(C(F)(F)F)c4)cc(C)c3c2)c1 -14.1%
CC(=O)Oc1ccccc1C(=O)Nc1ncc([N+](=O)[O-])s1 -1.78%
COc1ccccc1CNC(=O)CCn1c(=O)c2ccccc2n(CC(=O)Nc2ccc(Br)cc2F)c1=O -2.58%
Cc1ccc(N2CCN(C(=O)CCc3c(C)nc4c(c3C)c(=O)n(C)c(=O)n4C)CC2)c(C)c1 -1.8%
C/C=C1\C2C=C(C)CC1(N)c1ccc(=O)[nH]c1C2 (configuration not stated) -2.31%
CC(=O)NC(=O)c1ccccc1O -4.09%
CCCOc1ccc(-c2cccc(NS(=O)(=O)c3ccccc3)c2)nn1 -0.146%
Cc1ccc(S(=O)(=O)NC(=O)NN2C[C@H]3CCC[C@@H]3C2)cc1 -4.28% [at 19.8 µM]
COc1ccc(-c2c(C)nn3c(N4CCC(C(=O)NCCC(C)C)CC4)cc(C)nc23)cc1OC 0.364%
CN(C)CCCSc1ccccc1NC(=O)/C=C/c1ccccc1 6.6%
CCOC(=O)c1c(NC(=O)c2ccc(S(=O)(=O)N3CCCC(C)C3)cc2)sc2c1CCN(C(C)C)C2 (configuration not stated) 8.14%
C[N+](C)(CCOc1ccccc1)Cc1cccs1 (tested in a mixture with another compound) 1.72%
CCOc1ccccc1NC(=O)C1=C(C)Nc2ncnn2C1c1ccc(NC(C)=O)cc1 (configuration not stated) -6.86%
COc1cccc(CNCCSc2nnnn2C)c1OCc1ccccc1Cl 2.98%
CCc1ccc(C(=O)CC2(O)C(=O)N(CCc3ccccc3)c3ccc(Br)cc32)cc1 (configuration not stated) -2.5%
COc1ccccc1CNC(=O)CCn1c(=O)c2ccccc2n(CC(=O)Nc2cccc(Cl)c2)c1=O -0.689%
COc1ccc(CCNc2nc(-c3ccc(F)cc3)cc(C(F)(F)F)n2)cc1OC -0.152%
CCc1ccc(Sc2cc(C(=O)NCCCOC(C)C)c3ccccc3n2)cc1 -7.03%
O=C(CSc1ncc(CO)n1Cc1ccc(Cl)cc1)NCc1ccc(F)cc1 8.49%
COCCNC(=O)c1ccc2c(c1)N=C(C)c1cc(C)ccc1S2 -0.88%
Oc1ccc(Cl)c2c1CCC2 4.26%
COc1ccccc1-c1cc2nc(C)c(CCC(=O)O)c(C)n2n1 -1.35%
O=C(CCS(=O)(=O)c1ccc2c(c1)NC(=O)CO2)Nc1cccc(C(F)(F)F)c1 -0.552%
CCCC[C@H]1C(=O)N(c2ccccc2)N(c2ccc(O)cc2)C1=O 1.82% [at 19.8 µM]
COc1ccc(-n2c(C)nc3c(cnn3-c3ccc(F)cc3)c2=O)cc1 -0.59%
COc1ccc2cc(-c3nc(Cl)c4c5c(sc4n3)CC(C)CC5)c(=O)oc2c1 (configuration not stated) 1.37%
O=C(OCc1ccccc1)c1ccc(O)cc1 0.159%
Cc1ccccc1C(=O)Nc1cc(C)c(O)c(-c2nc3ccccc3o2)c1 -0.525%
